10 compounds from PubChem BioAssay (NCATS) can be followed below.

Inconclusive results are not listed. Active and inactive are the calls of the source. Unless noted, calls come from the whole dose curve; as a rule, active = well fitted curve in the direction sought with a large enough effect; inconclusive = small, poorly fitted or top-dose-only effect, or another doubt; inactive = no such curve, though single readings can be large; an effect the other way counts as inactive or inconclusive.

The nature of experiment [1]: HEK-293 Cancer Cell Toxicity qHTS against the NCATS CANVASS Library (AID 1347355). Note: nearly all actives have a fitted effect of over 65% in size. Note: potency is the fitted concentration of half-maximal effect. The essentials: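 First, 1000 cells go into each well and rest for 4 hours. Next, an 11-point dilution range is pinned in. Plates then incubate 72 hours before CellTiter-Glo addition and luminescence reading.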
Experiment [2] in a line: HPAF-II 24hr Apoptosis Induction qHTS against the NCATS CANVASS Library (AID 1347356). Summed up: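 Cells seeded at 500 per well, then compounds pin-transferred in an 11-point concentration series. After 24 hours at 37 degrees C, Caspase-Glo 3/7 was added and luminescence measured following 15 min at room temperature.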
Experiment [3] in a line: HPAF-II 12hr Apoptosis Induction qHTS against the NCATS CANVASS Library (AID 1347358). Summed up:
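Cells plated at 500 per well are dosed with compound and incubated 12 hours at 37 degrees C. Caspase-Glo 3/7 reagent is added and, after 15 min at room temperature, luminescence proportional to caspase activity is measured.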

Experiment [4] can be described thus: HEK293 24hr Apoptosis Induction qHTS against the NCATS CANVASS Library (AID 1347359). The essentials:
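Caspase-3/7 activation measured as luminescence from the DEVD-based Caspase-Glo reagent, 15 min at room temperature, following 24-hour compound treatment of HEK293 cells.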

Experiment [5] is described as follows: HPAF-II 18hr Apoptosis Induction qHTS against the NCATS CANVASS Library (AID 1347360). The essentials:
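Caspase-Glo 3/7 luminescence (DEVD substrate) after 15 min RT; HPAF-II, 500 cells/well, 18 h compound exposure at 37 degrees C, qHTS series; doxorubicin control 0.1nM - 4uM.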

The nature of experiment [6]: HEK293 12hr Apoptosis Induction qHTS against the NCATS CANVASS Library (AID 1347361). Summed up:
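500 HEK293 cells/well; cpds pin-transferred, 11-pt conc series; 12 h, 37 degrees C/5% CO2; Caspase-Glo 3/7 added, 15 min RT dark; luminescence.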

Experiment [7] deals with NAD(P)H diaphorase (Clostridium kluyveri). Kind of experiment: Diaphorse counterscreen qHTS: Assay Interference Panel against the NCATS CANVASS Library (AID 1347362). Note: potency is the fitted concentration of half-maximal effect. Summed up: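 Counterscreen for coupling-enzyme interference: resorufin fluorescence from resazurin/NADH turnover, read after 5 min at room temperature. Compounds were tested over an 11-point series after 15 min dark preincubation with diaphorase in PBS-Tween.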

The nature of experiment [8]: qHTS for ATAD5 Agonist screened against the NCATS CANVASS Library (AID 1347367). Summed up:
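Luminescence read-out: ATAD5-driven luciferase in stably transfected HEK 293T cells, which rises post-transcriptionally with DNA damage. Cells were exposed 16hr at 37C to test compound; a CellTiter-Fluor fluorescence read (1hr) measured viability first.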

Experiment [9] in a line: J3T Cancer Cell Toxicity qHTS against the NCATS CANVASS Library (AID 1347371). Note: potency is the fitted concentration of half-maximal effect. Summed up: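 Luminescence from CellTiterGlo, reporting cellular ATP, serves as the viability measure after 72 hr compound treatment of J3T canine glioma cells seeded at 500 cells/well.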
The target of experiment [10] is Nuclear receptor subfamily 1 group I member 3 (Homo sapiens) (UniProt Q14994). Briefly: qHTS for Constitutive Androstane Receptor (CAR) Agonist screened against the NCATS CANVASS Library (AID 1347373).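 Note: every well also contained 1.5 µM PK11195 alongside the test compound.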 Note: potency is the fitted concentration of half-maximal effect. The essentials: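 Cells were plated and allowed to attach for 4hr, then dosed with compound in an 11-point series alongside 1.5uM PK11195. After 24hr at 37C, viability was measured fluorometrically and CAR-driven CYP2B6 reporter luminescence was recorded.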
Sequence of Nuclear receptor subfamily 1 group I member 3 (Homo sapiens) (Q14994 whole entry, looked up): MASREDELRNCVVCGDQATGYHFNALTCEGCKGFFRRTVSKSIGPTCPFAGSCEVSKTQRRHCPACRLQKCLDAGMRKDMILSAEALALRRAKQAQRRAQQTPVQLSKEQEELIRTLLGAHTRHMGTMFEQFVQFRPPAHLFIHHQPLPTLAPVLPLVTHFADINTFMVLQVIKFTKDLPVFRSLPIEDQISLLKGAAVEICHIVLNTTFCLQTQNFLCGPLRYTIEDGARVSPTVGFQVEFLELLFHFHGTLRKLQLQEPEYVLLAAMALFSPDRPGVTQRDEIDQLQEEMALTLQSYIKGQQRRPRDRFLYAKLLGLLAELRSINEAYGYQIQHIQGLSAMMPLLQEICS

Experiment [11] in a line: qHTS for Hypoxia signaling pathway (HIF-1) agonists against the NCATS CANVASS Library (AID 1347375). The essentials:
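Cells plated and rested 5 h, compounds pinned in DMSO across 11 concentrations, incubated 17 h at 37C, loaded with CCF4-AM for 2 h, fluorescence read at 460 and 530 nm, then CellTiter-Glo luminescence measured for viability and normalization.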

Experiment [12] can be described thus: 10-beta competent E. coli microbial cell viability qHTS against the NCATS CANVASS Library (AID 1347376). Note: series mostly up to about 46 µM. Summed up: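 Bacterial suspension diluted to 0.2 OD was dosed with compounds, 11-point series, then held overnight at 37C. BacTiter-Glo reagent was added, and after 20 min at room temperature ATP-dependent luminescence was measured.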
The nature of experiment [13]: qHTS for H2AX Agonists against the NCATS CANVASS Library (AID 1347378). The essentials:
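TR-FRET readout (ex 320 nm, em 665/620 nm ratio) of phospho-H2AX (S139) in CHO-K1 lysates. Cells treated 3 hr at 37C with compound titration, 0.76% DMSO; lysis 30 min, antibody detection 24 hr at RT.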

Experiment [14] in a line: Inflammasome Signaling qHTS Counterscreen: IL-1-beta AlphaLISA counterscreen against the NCATS CANVASS Library (AID 1347381).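 Note: cell-free check with purified IL-1β in medium and no THP-1 cells; series mostly up to about 57 µM.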 Summed up: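 Purified IL-1-beta (4 pg/well) + compound, 11-pt conc. series; acceptor beads 6 ug/mL + biotin-Ab 0.6 nM final, 1 h RT; SA-donor 24 ug/ml final, 30 min dark RT; read ex 680/em 615.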
Experiment [15] is described as follows: Cytotoxicity qHTS for assessment of Hepg2 cells membrane integrity screened against the NCATS CANVASS Library (AID 1347387). Summed up: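 Cells were seeded at 2000 per well and left overnight to attach. Compounds were pin-transferred to give 0.59 nM - 46 uM in an 11-point series and incubated 5 hr at 37C. CytoTox-ONE reagent was added and, after 10 min at room temperature, fluorescence (ex 560, em 590 nm) was read.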

Experiment [16] is described as follows: qHTS for activators of dead-cell proteases activity screened against the NCATS CANVASS Library (AID 1347392).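 Note: luminescence from protease leaking out of membrane-damaged cells cleaving impermeant substrate; rising signal means more cytotoxicity.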 Summed up:
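Luminescent dead-cell protease readout (AAF-aminoluciferin, 15 min, room temperature) after 5 h compound treatment of HepG2 cells (2000/well, pre-attached 18 h). Eleven concentrations.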

Experiment [17] in a line: Redox Reaction Profiling qHTS: Assay Interference Panel against the NCATS CANVASS Library (AID 1347401). Note: potency is the fitted concentration of half-maximal effect. The essentials: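 Redox-cycling liability assessed as DTT-driven conversion of resazurin (5 uM, with 200 uM DTT, HEPES pH 7.3) to fluorescent resorufin. Fluorescence at 525/598 nm measured initially and after 15 min dark incubation.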
Experiment [18] can be described thus: qHTS for inhibitors of Rabies Virus screened against the NCATS CANVASS Library (AID 1347402; calls by dose curve; note: series mostly up to about 46 µM).
Experiment [19] has as its target Luciferin 4-monooxygenase (Photinus pyralis) (UniProt P08659). Briefly: Firefly luciferase counterscreen qHTS: Assay Interference Panel against the NCATS CANVASS Library (AID 1347363). Note: potency is the fitted concentration of half-maximal effect. The essentials: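 Luminescence inhibition readout: compounds (11-point qHTS) sat 15 min at room temperature with substrate mix (0.013 mM luciferin and ATP), then firefly luciferase was added and signal read 5 min later.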

Sequence of Luciferin 4-monooxygenase (Photinus pyralis) (P08659 whole entry, looked up): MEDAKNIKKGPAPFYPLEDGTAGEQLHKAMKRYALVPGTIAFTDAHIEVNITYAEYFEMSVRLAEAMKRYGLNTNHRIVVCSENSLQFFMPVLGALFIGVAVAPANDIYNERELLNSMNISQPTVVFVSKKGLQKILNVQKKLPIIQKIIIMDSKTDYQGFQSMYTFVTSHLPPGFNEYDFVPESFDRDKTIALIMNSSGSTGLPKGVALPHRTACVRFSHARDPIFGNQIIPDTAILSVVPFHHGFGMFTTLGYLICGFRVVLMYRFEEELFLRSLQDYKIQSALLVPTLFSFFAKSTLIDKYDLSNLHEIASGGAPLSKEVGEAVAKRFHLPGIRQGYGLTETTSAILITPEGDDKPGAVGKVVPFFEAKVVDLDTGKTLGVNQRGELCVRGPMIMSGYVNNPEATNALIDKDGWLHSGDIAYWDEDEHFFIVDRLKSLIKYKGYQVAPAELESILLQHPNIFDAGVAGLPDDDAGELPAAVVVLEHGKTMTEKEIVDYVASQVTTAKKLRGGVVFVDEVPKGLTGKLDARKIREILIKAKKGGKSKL

As to `COC1=C(C2=C(OC)C(=O)c3cc4c(c(O)c3C2=O)C(=O)O[C@H](C)C4)C(=O)c2c(cc3c(c2O)C(=O)O[C@H](C)C3)C1=O`, the Potency result in experiment [1], in experiment [8], in experiment [9], in [10] and in experiment [13] was “inactive” each time. The compound was classed as inactive in experiment [2], in experiment [3], in experiment [4], in experiment [5], in experiment [6] and in [11]. Besides, the compound was classed as inactive in [12], in [14], in experiment [15], in experiment [16] and in experiment [18]. The Potency in experiment [7] is 1450 nM (active); in experiment [17], 1140 nM (active).
Consider `c1ccc2nc3c(cc2c1)[nH]c1ccccc13`, for which the Potency result in experiment [1], in experiment [7], in [8], in [9], in experiment [13] and in [17] was “inactive” throughout. Further, the compound was classed as inactive in [2], in experiment [3], in [4], in experiment [5], in experiment [6] and in experiment [11]. Further, the outcome in experiment [12], in experiment [14], in experiment [15], in experiment [16] and in [18] was inactive. Besides, the Potency in experiment [19] was 1720 nM (active); in experiment [10] it was 18600 nM (active).
With `C/C=C(\C)C(=O)O[C@@H]1[C@@H](O)[C@@H]2O[C@H]3[C@H](O[C@@H](CCCCC)CCCCCCC(=O)CCC(=O)OC[C@@H](O2)[C@H]1OC(=O)/C=C/c1ccccc1)O[C@H](C)[C@H](OC(C)=O)[C@@H]3O`, the Potency in experiment [1] was 118 nM (active). For the same compound, the compound was called inactive in experiment [2], in experiment [3], in [4], in experiment [5], in experiment [6] and in experiment [11]. For the same compound, the compound was called inactive in [12], in experiment [14], in experiment [15] and in [16]. In addition, the Potency result in experiment [7], in experiment [19], in [8], in experiment [9], in experiment [10] and in experiment [13] was “inactive” throughout. The Potency result in experiment [17] is “inactive”.
Turning to `C/C(=C\[C@H](C)C(=O)C[C@H](O)CC1CC(=O)NC(=O)C1)[C@@H]1OC(=O)/C=C/CC/C=C/C=C/[C@@H]1C`, the Potency in [1] was 148 nM (active); in experiment [9] it was 264 nM (active); in experiment [17], 24100 nM (active). Moreover, the call in [2], in experiment [3], in experiment [4], in [5], in experiment [6] and in experiment [11] was inactive. For the same compound, the result in experiment [12], in experiment [14], in experiment [15] and in experiment [16] was inactive. Also, the Potency entry in experiment [19], in experiment [8] and in experiment [10] was “inactive” each time.
On to `C/C=C1/CN2CC[C@]34C(=C(C(=O)OC)[C@H]1C[C@H]23)Nc1ccccc14`, for which the Potency result in experiment [1], in experiment [7], in [19], in experiment [8], in [9] and in [10] was “inactive” each time. Moreover, the Potency result in experiment [13] and in experiment [17] was “inactive” throughout. Besides, the call in experiment [2], in [3], in experiment [4], in experiment [5], in experiment [6] and in experiment [11] was inactive. Moreover, the result in experiment [12], in experiment [14], in experiment [15], in experiment [16] and in experiment [18] was inactive.
Turning to `C/C=C/C1C=CC2CC(C)CC(C)C2C1C(=O)CC(=O)NC(CO)C/C=C/CCCCC` (stereo unspecified), the call in [18] was inactive.
For `C/C=C/[C@@H]1[C@H]2C[C@@H](C)CC[C@@H]2C(C)=C[C@H]1C(=O)c1c(O)c(-c2ccc(O)cc2)c[nH]c1=O`, the compound was called inactive in experiment [2], in experiment [3], in [4], in experiment [5], in experiment [6] and in experiment [11]. The compound was classed as inactive in experiment [12], in [14], in [15] and in experiment [16]. Also, the Potency entry in [7], in experiment [19], in [8], in experiment [9], in experiment [10] and in experiment [13] was “inactive” throughout. Moreover, the Potency entry in experiment [17] is “inactive”.
Turning to `CC(C)CC1C(=O)O[C@H](C(C)C)C(=O)N(C)C(CC(C)C)C(=O)O[C@@H](C(C)C)C(=O)N(C)C(CC(C)C)C(=O)O[C@H](C(C)C)C(=O)N(C)C(CC(C)C)C(=O)O[C@@H](C(C)C)C(=O)N1C` (stereo partly specified), in experiment [1], the Potency was 2350 nM (active). The outcome in experiment [2], in experiment [3], in [5], in experiment [6], in experiment [11] and in [12] was inactive. The call in experiment [14], in experiment [15], in experiment [16] and in experiment [18] was inactive. For the same compound, the Potency entry in [19], in experiment [8], in [9], in experiment [10], in [13] and in experiment [17] was “inactive” each time.
With `CC[C@@H]1CN2CCc3c([nH]c4cccc(OC)c34)[C@@H]2C[C@@H]1/C(=C\OC)C(=O)OC`, in [1], the Potency was 18700 nM (active). Further, the outcome in [2], in experiment [3], in experiment [4], in experiment [5], in experiment [6] and in [11] was inactive. Besides, the result in [12], in experiment [14], in experiment [15], in experiment [16] and in experiment [18] was inactive. Also, the Potency entry in experiment [7], in [19], in experiment [8], in experiment [10] and in experiment [13] was “inactive” each time.
With `CCCC[C@@H]1CC[C@H]2CCCC(CCCO)N12` (stereo partly specified), the Potency result in [1], in experiment [7], in [19], in experiment [8], in [9] and in experiment [10] was “inactive” throughout. Besides, the Potency result in experiment [13] and in experiment [17] was “inactive” in each case. For the same compound, the compound was classed as inactive in experiment [2], in [3], in [4], in experiment [5], in [6] and in experiment [11]. Besides, the result in experiment [12], in [14], in experiment [15], in experiment [16] and in [18] was inactive.
